Our source for the binding signal values is paper PMC8384837, “Expanding the binding specificity for RNA recognition by a PUF domain”.

One experiment concerns the target PUM1 PUF domain R1-RVM (Homo sapiens, UniProt Q14671 828-1176, S863R;R864V;Q867M). In words: yeast three-hybrid, YBZ-1, SC-Leu-His + 0.5 mM 3-AT, 4 days. Conditions: tags: N-Gal4 AD-HA kept; label: inside an RPR1-promoter hybrid RNA with tandem MS2 sites; ssRNA. The essentials:
(§1)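 Pumilio-1 PUF domain libraries, randomized (NNK) at the three base-contacting residues of each repeat, were co-expressed with matching RNA elements from a centromeric plasmid in strain YBZ-1 (LexA–MS2 coat fusion, HIS3 reporter). Transformants were plated on SC-Leu (input) and SC-Leu-His + 0.5 mM 3-AT (selection) for four days, and repeat regions were PCR-amplified and Illumina-sequenced. The interaction score is the log2 change in variant frequency from input to selection, with pseudocount 1 where absent.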
“GGCUAGAACUAGUGGAUCCCCCGGCGCCCGGCGGCUCGAGCCCGGGUAAGUGUAAAUUGUCUGCAUGCCGCCGGGCGCCAUGCCUGCAGGUCGACUCUAGAAAACAUG”: the binding signal is 2.87 log2 enrichment (interaction score).
On the same count and under the same terms, the figure for “GGCUAGAACUAGUGGAUCCCCCGGCGCCCGGCGGCUCGAGCCCGGGUAAGUGUAAAUGGUCUGCAUGCCGCCGGGCGCCAUGCCUGCAGGUCGACUCUAGAAAACAUG” is 1.04 log2 enrichment (interaction score); for “GGCUAGAACUAGUGGAUCCCCCGGCGCCCGGCGGCUCGAGCCCGGGUAAGUGUAAAUCGUCUGCAUGCCGCCGGGCGCCAUGCCUGCAGGUCGACUCUAGAAAACAUG” it is 3.24 log2 enrichment (interaction score).

In another experiment the target is PUM1 PUF domain R5-FRL (Homo sapiens, UniProt Q14671 828-1176, C1007F;Q1011L). Described as above. Conditions: tags: N-Gal4 AD-HA kept; label: inside an RPR1-promoter hybrid RNA with tandem MS2 sites; ssRNA. The essentials:
as §1
For “GGCUAGAACUAGUGGAUCCCCCGGCGCCCGGCGGCUCGAGCCCGGGUAAGUGUGAAUAGUCUGCAUGCCGCCGGGCGCCAUGCCUGCAGGUCGACUCUAGAAAACAUG”, the binding signal was 0.24 log2 enrichment (interaction score).
The same measure, in the same setting: the figure for “GGCUAGAACUAGUGGAUCCCCCGGCGCCCGGCGGCUCGAGCCCGGGUAAGUGUAAAUAGUCUGCAUGCCGCCGGGCGCCAUGCCUGCAGGUCGACUCUAGAAAACAUG” is 1.49 log2 enrichment (interaction score); for “GGCUAGAACUAGUGGAUCCCCCGGCGCCCGGCGGCUCGAGCCCGGGUAAGUGUUAAUAGUCUGCAUGCCGCCGGGCGCCAUGCCUGCAGGUCGACUCUAGAAAACAUG” it is 1.67 log2 enrichment (interaction score).
On the same count and under the same terms, the figure for “GGCUAGAACUAGUGGAUCCCCCGGCGCCCGGCGGCUCGAGCCCGGGUAAGUGUCAAUAGUCUGCAUGCCGCCGGGCGCCAUGCCUGCAGGUCGACUCUAGAAAACAUG” is 2.63 log2 enrichment (interaction score).
